Records with an inconclusive call do not appear. A call without a number means that no potency is given here. A number with no mark means an inactive call. Activity calls are given as the source filed them. Calls follow the shape of the dose curve; as a rule, active = well fitted cell-killing curve with a large enough effect; inconclusive = small, poorly fitted or top-dose-only effect, or effect the other way; inactive = no such curve, though single readings can be large or run the other way.
experiment: Viability qHTS for spleen associated tyrosine kinase inhibitor (SYKi) naive MV4-11 cells (AID 1963823); settings: MV4-11 AML viability, CellTiter-Glo luminescence, 72 h; series mostly up to 45 µM; also: nearly all actives have a fitted effect of over 40% in size
Summary of the method: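 In this viability screen, compounds acted on SYK inhibitor naive MV4-11 cells for three days (72 hr, 37 C). Remaining viable cells were measured by CellTiter-Glo luminescence following a 10 min room-temperature development.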
Potency is read from the fitted curve at half-maximal effect.

Row | Structure (SMILES) | Potency
1 | CC(=O)O[C@H]1C[C@@H](O)C(C)(C)C2C[C@@H](OC(C)=O)[C@@]3(C)C4=CCC(C(CO)CC(O)C5OC5(C)C)[C@]4(C)CCC3[C@]21C (some centres undefined) | inactive
2 | C=C(C)C(=O)O[C@H]1[C@H]2C(=C)C(=O)O[C@@H]2C[C@@H](C)[C@@H]2O[C@@H]2C(=O)[C@](C)(O)[C@@H]1OC(=O)C(=C)C | 1 µM (active)
3 | CCC1=C(C)C(=O)C(C)CC12C(=O)CCC2C(=O)O (centres undefined) | inactive
4 | CCN1CCN(c2ccc(Nc3ccc(-c4ccc(C(N)=O)cc4)n4ncnc34)cc2)CC1 | 0.517 µM (active)
5 | C=C1C(=O)O[C@@H]2C[C@@]3(C)CCC[C@H](C)C3=C[C@H]12 | 13 µM (active)
6 | CCOc1ccc(-c2nc(-c3cccc4c3CCC4NCCO)no2)cc1OCC (centres undefined) | 13 µM (active)

experiment: Viability qHTS for spleen associated tyrosine kinase inhibitor (SYKi) drug resistant MV4-11 cells (AID 1963824); settings: SYKi-resistant MV4-11 viability, CellTiter-Glo, 72 h; series mostly up to 45 µM; also: nearly all actives have a fitted effect of over 35% in size
Summary of the method: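 SYK inhibitor-resistant MV4-11 AML cells, 500 per well, added to predispensed compounds and incubated 72 hr at 37 C, 5% CO2. Viability measured by CellTiter-Glo luminescence after 10 min at room temperature.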

Row | Structure (SMILES) | Potency | viability, % of control
7 | CC(C)=CCC/C(C)=C/CO[C@@H]1O[C@H](CO[C@@H]2O[C@@H](CO)[C@H](O)[C@H]2O)[C@@H](O)[C@H](O)[C@H]1O | inactive | 
8 | C/C(CO)=C1/CCC23COC(C2)C(O)(C(=O)O)CCC13 (centres undefined) | inactive | 
9 | CC(C)C1C(OC(=O)/C=C/c2ccccc2)CC2(C)OC2CCC2(C)OC2C1O (centres undefined) | inactive | 
10 | CC(=O)O[C@H]1C[C@@H](O)C(C)(C)C2C[C@@H](OC(C)=O)[C@]3(C)C(CC[C@@]4(C)[C@H](c5ccoc5)OC(=O)[C@H]5O[C@]543)[C@]21C (some centres undefined) | inactive | 
11 | C/C=C1\[C@H](O[C@@H]2O[C@H](CO)[C@@H](O)[C@H](O)[C@H]2O)OC=C(C(=O)O)[C@H]1CC(=O)OCCc1ccc(O)cc1 | inactive | 
12 | COC(=O)C1=COC(OC2OC(CO)C(O)C(O)C2O)C2C1CC(OC(=O)C(O)CC(=O)O)C2C (centres undefined) | inactive | 
13 | CN(C)CC1CCn2c(c(C3=C(c4cn(C)c5ccccc45)C(=O)NC3=O)c3ccccc32)C1 (centres undefined) | 2.91 µM (active) | 
14 | C=C1C(=O)O[C@H](CCC)[C@H]1C(=O)O | inactive | 
15 | OCC1OC(Oc2cc(O)c3c(c2)OC(c2ccc(O)cc2)C(O)C3)C(O)C1O (centres undefined) | inactive | 
16 | O=C(OC[C@H]1O[C@@H](Oc2ccccc2COC(=O)C2(O)C=CCCC2O)[C@H](O)[C@@H](O)[C@@H]1O)c1ccccc1 (some centres undefined) | inactive | 
17 | CC(=O)O[C@@H]1[C@H](OC(C)=O)C[C@@]2(C)C(CC[C@@H](C)[C@]23Cc2c(O)cc4c(c2O3)CN([C@@H](CCC(=O)O)C(=O)O)C4=O)C1(C)C (some centres undefined) | inactive | 
18 | CC(C(=O)O)C1CCC2(C)C3C(=O)C=C4C(CCC(=O)C4(C)C)C3(C)CCC12C (centres undefined) | inactive | 
19 | COc1cc(/C=C/C(=O)OC2CC(OC(C)=O)C(OC(C)=O)C3C2CCC2C(=O)OC(c4ccoc4)CC23C)ccc1O[C@@H]1O[C@H](CO)[C@@H](O)[C@H](O)[C@H]1O (some centres undefined) | inactive | 
20 | C[C@H](/C=C/[C@@]1(O)[C@H](C)CC(=O)CC1(C)C)O[C@@H]1O[C@H](CO[C@@H]2OC[C@@H](O)[C@H](O)[C@H]2O)[C@@H](O)[C@H](O)[C@H]1O | inactive | 
21 | CC1(C)CCC2(C(=O)OC3OC(COC4OC(CO)C(O)C(O)C4O)C(O)C(O)C3O)CCC3(C)C(=CCC4C5(C)CCC(O)C(C)(C(=O)O)C5CCC43C)C2C1O (centres undefined) |  | 102% [at 9.25 µM]
22 | Cc1ccc(C(=O)/C=C/c2ccccc2)s1 | 7.31 µM (active) | 
23 | CNC(=S)NS(=O)(=O)c1cc(CCNC(=O)c2cc(Cl)ccc2OC)ccc1OC | inactive | 
24 | Cc1cn([C@H]2C[C@H](O)[C@@H](CO)O2)c(=O)nc1N | inactive | 
25 | Nc1ccc(-c2cccc3c(=O)cc(N4CCOCC4)oc23)cc1 | 7.31 µM (active) | 
26 | O=C(c1ccc(F)c(F)c1Nc1ccc(I)cc1F)N1CC(O)(C2CCCCN2)C1 (centres undefined) | 0.326 µM (active) | 
27 | CN(CCc1ccc(Nc2ncc(-c3cccnc3)s2)cc1)Cc1ccccc1 | 0.651 µM (active) | 
28 | C[C@H](O)[C@H](O)/C=C/c1cccc(O)c1CO | 0.0092 µM (active) | 
29 | C[C@@]1(O)[C@H](O)[C@@H](CO)O[C@H]1n1cnc2c(=O)[nH]c(N)nc21 | inactive | 
30 | CC(C)=C1CC2C(CCC2(C)O)C(C)(O)CC1=O (centres undefined) | inactive | 
31 | Clc1ccccc1CNCC1CCC(CNCc2ccccc2Cl)CC1 (centres undefined) | 14.6 µM (active) | 
32 | Oc1ccc(CNc2ccccc2F)c2cccnc12 | 4.61 µM (active) | 
33 | CC1CCC23COC(=O)C2=CC(O)CC3C1(C)CCc1ccoc1 (centres undefined) | inactive | 
34 | CC1C2=CC(=O)OC2(O)CC2C1C(OC(=O)c1ccccc1)C(OC(=O)c1ccccc1)C1(O)C2(C)CCC(O)C1(C)C(=O)O (centres undefined) | inactive | 

Source: PubChem BioAssay (NCATS)
